Inconclusive results are not listed. A call without a number means that no potency is given here. The source made the active and inactive calls. The call rests on the fitted dose curve; in most records, active means well fitted inhibition curve with a large enough effect; inconclusive means small, poorly fitted or top-dose-only effect; inactive means no such curve, though single readings can be large or run the other way.
Assay: qHTS to identify inhibitors of the type 1 interferon - major histocompatibility complex class I in skeletal muscle: primary screen against the NCATS Mechanism Interrogation Plate v5.0 (MIPE) Libary (AID 1347411); further: nearly all actives have a fitted effect of over 65% in size
Conditions: iHSKM cells + IFN-b, HiBiT-tagged MHC-I luminescence, 24 h; series mostly up to 45.8 µM
Method in brief: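 Cells were genome-edited human myoblasts carrying a HiBit tag on endogenous HLA-B. They were treated with IFN-beta (4.0 ng/ml) and titrated compounds (top 46 uM) for 24 hrs before lytic HiBiT detection.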
With `C[C@@H]1CC[C@H]2[C@@H](C)C(=O)O[C@@H]3O[C@@]4(C)CC[C@@H]1[C@]32OO4` the Potency was “inactive”. With `C[C@]12CC[C@H](O)CC1=CC[C@@H]1[C@@H]2CC[C@]2(C)C(=O)CC[C@@H]12` the Potency was “inactive”. With `C[C@@H]1O[C@@H](O[C@@H]2C=C3CC[C@@H]4[C@H](CC[C@]5(C)[C@@H](c6ccc(=O)oc6)CC[C@]45O)[C@@]3(C)CC2)[C@H](O)[C@H](O)[C@H]1O` the Potency was 7.4 nM (active). For `C[C@@H]1C[C@@H]([C@H](O)CC2CC(=O)NC(=O)C2)C(=O)[C@@H](C)C1`, the Potency was 262 nM (active).
Potency means the concentration at half of the fitted maximal effect.
